The test system of the first test is PPARg:RXRa (NR concentration 180 nM, RXRa partner concentration 90 nM). The experiment in a line: PBM binding z-score (relative to random genomic background probes); higher = stronger binding; sequences stand for … in GC…GCGATTGACAGCGTAGAATGAAGG
In outline: (§1)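 Each nuclear receptor dimer, without ligand, was incubated for 1 h on custom Agilent 4×180K protein-binding microarrays. Binding was detected with antibodies against each partner (one per run), and scanned fluorescence was regression-normalized. The binding z-scores are referenced to random human genomic background probes.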
Sequence CCTTACGGGTCACTGACAGGTTACAGCATTTGGA yielded a PBM binding z-score of 4.41.

CCAGACAGGTGAAAAGTAACTCAGTCTGGTACGC showed a PBM binding z-score of 1.08. In turn, ATCTCTAGGTAACCAAGATCAGTGAATGCCGAAC displayed a PBM binding z-score of 0.694. On the same count and under the same terms, in the case of CCTACTGAGCCAAAGGTCATTGATTCCAATGCTC it was 8.72.

GCGACTGGGGCATCAGAAGGTTACCATAACTTAA showed a PBM binding z-score of 1.43. As to ATCTATAGGTAACCAAGTTCAGTGAATGCCGAAC, the PBM binding z-score was determined as 0.856.

For the sequence CCAGACAGGTGAGAAGGCAACTCAGCCTCGATTA, the PBM binding z-score amounted to 0.575. The sequence CCAGTCAGGTGAGAAGGTAACTCAGCCTCGATTA registered a PBM binding z-score of 0.294. TCGACTAGGTTAGTCGGGGCATTCAGCCAACATA displayed a PBM binding z-score of 0.144. In turn, CGTCCAAGTTCAACTAAGGTAACGTAAAGCACGC had a PBM binding z-score of 1.14. As to AATACAGGGGCACTAGGCCAGAGTAGGTACGAAT, the PBM binding z-score came out at 2.84.

In turn, CCTGCTAGGTCATGGACAGCTAATCTACAGTATG showed a PBM binding z-score of 2.53. Sequence GCTAGTTGGGCAGTAAAAGGTCACACACCGGTCG showed a PBM binding z-score of 2.12. TCAGACGGGTGAAGGTAACTCAGGTACGCAGTCG displayed a PBM binding z-score of 0.625. ATCTCTAGGTACGACTCAGTTCAGTGAAGAACGC: the PBM binding z-score is 0.161.

As for GCGACTGGGGCATAGCAGGTTACCATAAGGTTGG, the PBM binding z-score was found to be 1.02. Sequence CGTCAAAGTTCAACTAAGGTAACGTAAAGCACGC gave a PBM binding z-score of 5.22. The same measure, in the same setting: the result for TCAGACAGGTGAACGTAACTCAGGTACGCAGTCG reads 1.05.

Another test has as its system PPARg:RXRa 270nM:90nM, anti-RXR (NR concentration 270 nM, RXRa partner concentration 90 nM). Described as above. In outline:
as §1
The sequence GATACAGGGTCAGCTAGAGGCCTGAGTATGGAAA gave a PBM binding z-score of 2.86. The same measure, in the same setting: in the case of CTCGAAAGGTCGTGCTCAGGTGAGCATACCAAAC it was 4.08; in that of CGTCCAAGGTCAAAGGTCAGTGAGGAGATGACGG, 8.98. Still for that read-out and setting: the result for GATGCTAGGTCAACTGATGGTCAGCTAAAGCTCG reads 2.97. Sequence AGATTGAGGTTATTAAGATCAGGGAATTGCGGTC returned a PBM binding z-score of 1.65. The same measure, in the same setting: the result for CGTCCAAGGCCAATGCTAGGTCAGTGAAAGCATT reads -0.432. As for GAAACAGGGTCAAGGCCAGAGTACGCGTATTGAT, the PBM binding z-score came out at 6.19. On the same count and under the same terms, in the case of CCGCCTAGGTCAGGGCCAGTATAGGAGGAACGTT it was 0.881. Still for that read-out and setting: the result for CCGAGTAGGTTAGGGGGCATTCAGGCAACGGTGA reads 7.33; that for ACTCGGAGGACAACGGTCAGAGCTACGCCAGTGA, 0.638; that for CGTCAAAGTTCAACTAAGGTAACGTACAGCACGC, 5.62. On the same count and under the same terms, in the case of GCGACTGGGGCATCAGCAGGTTACAATAACTTAA it was 0.768; in that of TCTCGGAAGACACGAAAGGTCAGAGCTCGACATC, 2.46; in that of TCGAGAAGGTTAGTCGGGGCATTCAGCCAACATA, 1.2.

In the case of AGAATGAGGTTATACGTAGATCAGGGAGGAAAGT, the PBM binding z-score was found to be 2.09.

ATATGTAGGTTATCGGGCCATTCAGTTTGCGCAT: the PBM binding z-score worked out at 4.45. On the same count and under the same terms, in the case of TATACAGGGTAAAAGGCCAGAGTACGAATGTCGA it was 4.11; in that of CCTGCTAGGTAAATGGTCAGCTAAAGCAGCTCGC, 1.64; in that of TCTAATTGGTCAAAGGTCACACACTCGAAATGCG, 9.75.

TCATATAGGTTAATGCTAGGTGAAAGTCCGATCT displayed a PBM binding z-score of 3.06. Take TAGCCTAGGTCAGATCGGCCCAGTATACGCTATA: the PBM binding z-score is 0.986. Consider CAAACTAGGTAACAGAGGTCAAAGTCCGTGCGTA, for which the PBM binding z-score was 6.35. Same read-out and setting: the result for CCTTACGGGTCACTGACAGGTTACAGCATTTGGA reads 4.6. On the same count and under the same terms, the result for CCAGACAGGTGAAAAGTAACTCAGTCTGGTACGC reads 2.27; that for ATCTCTAGGTAACCAAGATCAGTGAATGCCGAAC, 0.588; that for CCTACTGAGCCAAAGGTCATTGATTCCAATGCTC, 8.74. The sequence GCGACTGGGGCATCAGAAGGTTACCATAACTTAA gave a PBM binding z-score of 1.22. The sequence ATCTATAGGTAACCAAGTTCAGTGAATGCCGAAC registered a PBM binding z-score of 0.848. Still for that read-out and setting: in the case of CCAGACAGGTGAGAAGGCAACTCAGCCTCGATTA it was 0.793; in that of CCAGTCAGGTGAGAAGGTAACTCAGCCTCGATTA, 1.13.

In the case of TCGACTAGGTTAGTCGGGGCATTCAGCCAACATA, the PBM binding z-score is 1.05.

Sequence CGTCCAAGTTCAACTAAGGTAACGTAAAGCACGC came in with a PBM binding z-score of 1.5. AATACAGGGGCACTAGGCCAGAGTAGGTACGAAT: the PBM binding z-score was 2.51. The same measure, in the same setting: the result for CCTGCTAGGTCATGGACAGCTAATCTACAGTATG reads 2.8.

GCTAGTTGGGCAGTAAAAGGTCACACACCGGTCG: the PBM binding z-score was 3.8. With TCAGACGGGTGAAGGTAACTCAGGTACGCAGTCG, the PBM binding z-score came to 1.66. The same measure, in the same setting: the result for ATCTCTAGGTACGACTCAGTTCAGTGAAGAACGC reads 0.105; that for GCGACTGGGGCATAGCAGGTTACCATAAGGTTGG, 0.684; that for CGTCAAAGTTCAACTAAGGTAACGTAAAGCACGC, 5.44.

Consider TCAGACAGGTGAACGTAACTCAGGTACGCAGTCG, for which the PBM binding z-score came out at 2.06.

(Values after the supplement of paper PMC6555819.)
